Earlier results on 28 compounds are cited in PubChem BioAssay AID977608.

About 4,300 (100%) of roughly 4,300 compounds were called active. No cut-off is given here; in the data, nearly all actives have IC50 up to about 1400 µM. So high a share suggests a set chosen from earlier hits. The list shows a part of the results.

A short description of the series: protein-ligand inhibition affinities from structures – PDB-derived complexes (AID 977608).

Take `CCC(CC)[C@H](NC(C)=O)[C@@H]1[C@H](O)[C@@H](C(=O)O)C[C@H]1NC(N)N`: the IC50 (as a rule, the point on the concentration scale where inhibition reaches its midpoint) is 0.0004 µM (active) (literature IC50, protein: Neuraminidase, PDB entry 4mwv) and 0.185 µM (active) (literature IC50, protein: Neuraminidase, PDB entry 4mx0).

Take `CC(C)Oc1ccc(-c2ccnc(NC([P+](O)(O)O)[P+](O)(O)O)c2)cc1`: where the note is “literature IC50, protein: human farnesyl pyrophosphate synthase (FPPS), PDB entry 4h5c”, the 50% inhibitory concentration (IC50) was 0.028 µM (active).

Take `C[C@H](CC(=O)O)C1NN(C)C2N=C(N)NC(=O)C2C1O` (stereo not given in full): the half-inhibitory concentration (IC50) (literature IC50, protein: Dihydropteroate Synthase, PDB entry 4d9p) is 145 µM (active).

In the case of `COc1ccc(C(=O)CCC(=O)O)c(O)c1`, the half-inhibitory concentration (IC50) (literature IC50, protein: Orotidine 5'-phosphate decarboxylase, PDB entry 3vi2) is 170 µM (active).

Take `CN1CCN(c2ccc(-c3ccncc3-c3cc(F)c(O)c(F)c3)cc2)CC1`: the IC50 (literature IC50, protein: Ribosomal protein S6 kinase alpha-3 RSK2, PDB entry 4nus) was 0.005 µM (active).

`CCCn1cnc2c1c(=O)n(CCCCC(C)=O)c(=O)n2C`: the IC50 (literature IC50, protein: Chitinase A(W275G mutant), PDB entry 3as2) is 360 µM (active).

In the case of `CC[C@H](C)[C@H](NC(C)=O)C(=O)N[C@@H](Cc1ccc(O)cc1)C(=O)N[C@@H](Cc1ccc(O)cc1)[P+](O)(O)O`, the concentration for half-maximal inhibition (IC50) (literature IC50, protein: Human testis angiotensin converting enzyme, PDB entry 4bzr) was 0.025 µM (active).

As for `O=C(NCc1cccc(O)c1)Nc1nc(-c2ccncc2)cs1`, the half-inhibitory concentration (IC50) (literature IC50, protein: Rho-associated protein kinase 1, PDB entry 3twj) was 0.0145 µM (active).

Consider `C[C@@H]1COC[C@@H](C)[N+]1=C1CC(=O)N2CC[C@@H](C(F)(F)F)[N+](Cc3ccc(Cl)s3)=C2N1`, for which, for the setting “literature IC50, protein: PHOSPHATIDYLINOSITOL 3-KINASE CATALYTIC SUBUNIT TYPE 3 Vsp34, PDB entry 4uwk”, the half-maximal inhibitory concentration (IC50) is 0.001 µM (active).

As for `CC(C)OCC[N+]1=C2NC(=[N+]3CCOCC3)CC(=O)N2CC[C@H]1C(F)(F)F`, the IC50 (literature IC50, protein: PHOSPHATIDYLINOSITOL 3-KINASE CATALYTIC SUBUNIT TYPE 3 Vsp34, PDB entry 4uwg) is 0.007 µM (active).

`O/N=C/c1ccc(O)cc1`: the half-inhibitory concentration (IC50) (literature IC50, protein: Macrophage Migration Inhibitory Factor (MIF), PDB entry 2ooz) was 7 µM (active).

In the case of `CC(C)[C@H]1[C@H](C(=O)N2CCC[C@H]2C(=O)N(C)C)SC2=N[C@@](C)(c3ccc(Cl)cc3)[C@@H](c3ccc(Cl)cc3)N21`, for the setting “literature IC50, protein: E3 ubiquitin-protein ligase Mdm2, PDB entry 3vzv”, the IC50 is 0.0092 µM (active).

For `CC(C)C[C@H](N[P+](O)(O)O[C@@H]1O[C@@H](C)[C@H](O)[C@@H](O)[C@H]1O)C(=O)N[C@@H](Cc1c[nH]c2ccccc12)C(=O)O`, the IC50 (literature IC50, protein: human neutral endopeptidase (Neprilysin), PDB entry 1dmt) is 0.002 µM (active).

For the compound `O=C1N=C(c2ccccc2)C=CC1O` (stereo not given), the IC50 (literature IC50, protein: Polymerase PA, PDB entry 4m5o) is 0.38 µM (active).

`Nc1csc2nccnc12`: the IC50 (literature IC50, protein: Dengue virus 3 non-structural protein 5, PDB entry 4ctk) is 10000 µM (active).

In the case of `O[C@@H]1[C@@H](CO[P+](O)(O)O)O[C@](O)(CO[P+](O)(O)O)[C@H]1O`, the concentration for half-maximal inhibition (IC50) (literature IC50, PDB entry 4fxf) is 6.5 µM (active).

Take `CCN1CCN(C(=O)N[C@@H](C(=O)N[C@H](C=O)[C@@H]2N[C@@H](C(=O)O)C(C)(C)S2)c2ccccc2)C(=O)C1=O`: where the note is “literature IC50, protein: Penicillin-binding protein 3, PDB entry 4kqo”, the IC50 is 0.166 µM (active).

For the compound `CCN1CCN(C(=O)N[C@@H](C(=O)N[C@H](C(=O)O)[C@H]2N[C@@H](C(=O)O)C(C)(C)S2)c2ccccc2)C(=O)C1=O`, the IC50 runs as follows: (literature IC50, protein: Penicillin-binding protein 3, PDB entry 4kqq) 126 µM (active); (literature IC50, protein: Penicillin-binding protein 3, PDB entry 4kqr) 126 µM (active).

For the compound `CC(=O)Nc1cc(Oc2ccc3c(ccn3C(=O)Nc3ccc(CN4CCN(C)CC4)c(C(F)(F)F)c3)c2)ncn1`, the IC50 (literature IC50, protein: Tyrosine-protein kinase JAK2, PDB entry 3ugc) is 0.947 µM (active).

On to `N#C[C@@H](Cc1cccc(C(=O)c2c[nH]c3ncccc23)c1)C(N)=O`, for which the IC50 (literature IC50, protein: Ribosomal protein S6 kinase alpha-3, PDB entry 4jg7) was 0.12 µM (active).

In the case of `O=C(N[C@H]1CCCCCCC[C@@H]2C[C@@]2(C(=O)NS(=O)(=O)C2CC2)NC(=O)[C@@H]2C[C@@H](OC(=O)N3CCc4ccccc4C3)CN2C1=O)OC1CCCC1`, under “literature IC50, protein: Serine protease NS3, PDB entry 4ktc”, the half-inhibitory concentration (IC50) was 0.001 µM (active).

On to `CCCCC[C@H](CC(=O)NO)C(=O)N[C@H](C(=O)N1CCC[C@H]1C(=O)O)C(C)C`, for which, for the setting “literature IC50, protein: Peptide Deformylase from Staphylococcus aureus, PDB entry 1q1y”, the IC50 is 0.02 µM (active).

For H-FLNKDLEVDGHFVTM-OH, where the note is “literature IC50, protein: HLA class I histocompatibility antigen, A-2 alpha chain HLA-A*0201, PDB entry 4u6y”, the 50% inhibitory concentration (IC50) is 0.083 µM (active).

As to H-GSDARFLRGYHLYA-OH, the IC50 (literature IC50, protein: HLA class II histocompatibility antigen, DR alpha chain, PDB entry 4ov5) is 0.0369 µM (active).

In the case of H-MHRVSAALEEANKVFL-OH, the 50% inhibitory concentration (IC50) (literature IC50, protein: Maltose ABC transporter periplasmic protein, Nuclear receptor subfamily 0 group B member 2 chimeric construct MBP-SHP, PDB entry 4nuf) is 5 µM (active).

On to `O=C(Nc1ccccc1N1CCNCC1)c1csc(-n2ncc3ccccc32)n1`, for which, for the setting “literature IC50, protein: Serine/threonine-protein kinase Chk1, PDB entry 4hyi”, the IC50 was 0.003 µM (active).

With `CN1C(=O)N[C@H](Cc2c[nH]c3c(Cl)cccc23)C1=O`, under “literature IC50, protein: Receptor-interacting serine/threonine-protein kinase 1 (C34A, C127A, C233A, C240A mutation), PDB entry 4ith”, the half-inhibitory concentration (IC50) is 0.317 µM (active).

Take `CCN(CC)CCOc1cccc2oc3c4c(O)c5c(=O)c(C)c6c(c5c3nc12)C(=O)[C@@](C)(OCC[C@H](OC)[C@@H](C)[C@@H](OC(C)=O)[C@H](C)[C@H](O)[C@H](C)[C@@H](O)[C@@H](C)CCC[C@@H](C)C(=O)N4)O6`: for the setting “literature IC50, protein: DNA-directed RNA polymerase subunit alpha, PDB entry 4kn4”, the IC50 was 0.057 µM (active).
